Here are results for 1 sequence from PMC7862700, “An all-to-all approach to the identification of sequence-specific readers for epigenetic DNA modifications on cytosine”.

Holding throughout (test): DAPPL (digital affinity profiling via proximity ligation, sequencing); 10 mM Tris-HCl pH 7.5, 50 mM NaCl, 1 mM DTT, 4% glycerol, room temperature, 30 min; GST-TFs on glutathione beads, 16-mer random dsDNA library, 0.1% formaldehyde crosslink after washing; high values mean tight binding
One experiment concerns the target T1, FLI1 (Homo sapiens, UniProt Q01543 1-452).
T1 sequence: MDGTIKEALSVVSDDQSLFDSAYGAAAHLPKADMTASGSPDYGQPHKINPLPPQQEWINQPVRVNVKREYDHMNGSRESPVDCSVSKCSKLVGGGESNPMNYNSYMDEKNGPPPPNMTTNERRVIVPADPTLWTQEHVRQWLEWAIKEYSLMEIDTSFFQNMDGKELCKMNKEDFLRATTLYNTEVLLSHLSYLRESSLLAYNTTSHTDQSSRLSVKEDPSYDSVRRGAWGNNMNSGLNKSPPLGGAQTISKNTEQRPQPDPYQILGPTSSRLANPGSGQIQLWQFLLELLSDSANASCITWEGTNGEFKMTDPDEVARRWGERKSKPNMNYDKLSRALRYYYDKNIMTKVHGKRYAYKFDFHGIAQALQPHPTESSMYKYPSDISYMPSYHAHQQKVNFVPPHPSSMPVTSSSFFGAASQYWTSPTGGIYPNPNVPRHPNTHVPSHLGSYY
Conditions: protein: recombinant; tags: N-terminal GST; dsDNA, one strand shown. The method in brief:
(§1)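 After expression in yeast as GST fusions, human transcription factors were bound to glutathione beads, DNA-barcoded and mixed with a tag-only sample. The pools were incubated with 200 nmole of a 16-mer random double-stranded DNA library in Tris/NaCl/DTT/glycerol buffer (30 min, room temperature), washed and crosslinked with 0.1% formaldehyde. Proximity ligation with BsaI/T4 ligase ran for 1 h at 37 °C, before PCR amplification and sequencing on an Illumina NextSeq500. Binding signal is a hexamer's read frequency for a factor divided by its frequency for the tag-only sample.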

Another experiment concerns the target T2, ELK1 (Homo sapiens, UniProt P19419 1-428).
T2 sequence: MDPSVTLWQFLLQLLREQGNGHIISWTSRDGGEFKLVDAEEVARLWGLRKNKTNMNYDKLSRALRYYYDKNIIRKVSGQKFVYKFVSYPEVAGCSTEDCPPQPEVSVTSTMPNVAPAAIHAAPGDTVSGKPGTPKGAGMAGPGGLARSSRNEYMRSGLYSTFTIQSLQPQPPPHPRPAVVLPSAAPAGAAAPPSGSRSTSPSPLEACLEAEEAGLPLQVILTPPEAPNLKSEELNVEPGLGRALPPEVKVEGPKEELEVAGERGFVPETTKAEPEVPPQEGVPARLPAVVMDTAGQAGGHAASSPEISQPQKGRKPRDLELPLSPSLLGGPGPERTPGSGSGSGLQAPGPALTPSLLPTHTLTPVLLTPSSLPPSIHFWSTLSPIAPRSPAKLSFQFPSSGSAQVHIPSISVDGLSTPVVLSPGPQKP
Conditions: protein: recombinant; tags: N-terminal GST; dsDNA, one strand shown. The gist of the method: as §1

For the next experiment, the target named is T3, GABPA (Homo sapiens, UniProt Q06546 1-454).
T3 sequence: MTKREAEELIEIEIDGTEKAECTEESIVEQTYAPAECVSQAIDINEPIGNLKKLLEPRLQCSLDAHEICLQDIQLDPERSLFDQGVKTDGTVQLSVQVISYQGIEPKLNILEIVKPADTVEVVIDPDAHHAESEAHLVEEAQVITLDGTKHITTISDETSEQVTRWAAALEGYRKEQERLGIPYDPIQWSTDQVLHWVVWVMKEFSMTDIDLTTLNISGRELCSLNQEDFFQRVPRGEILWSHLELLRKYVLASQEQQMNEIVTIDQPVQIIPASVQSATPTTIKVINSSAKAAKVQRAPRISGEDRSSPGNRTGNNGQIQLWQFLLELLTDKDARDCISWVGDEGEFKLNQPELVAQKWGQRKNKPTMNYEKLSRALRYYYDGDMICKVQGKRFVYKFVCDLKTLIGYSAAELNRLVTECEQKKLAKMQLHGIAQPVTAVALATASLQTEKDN
Conditions: protein: recombinant; tags: N-terminal GST; dsDNA, one strand shown. The gist of the method: as §1

The target of another experiment is T4, ERG (Homo sapiens, UniProt P11308 1-479).
T4 sequence: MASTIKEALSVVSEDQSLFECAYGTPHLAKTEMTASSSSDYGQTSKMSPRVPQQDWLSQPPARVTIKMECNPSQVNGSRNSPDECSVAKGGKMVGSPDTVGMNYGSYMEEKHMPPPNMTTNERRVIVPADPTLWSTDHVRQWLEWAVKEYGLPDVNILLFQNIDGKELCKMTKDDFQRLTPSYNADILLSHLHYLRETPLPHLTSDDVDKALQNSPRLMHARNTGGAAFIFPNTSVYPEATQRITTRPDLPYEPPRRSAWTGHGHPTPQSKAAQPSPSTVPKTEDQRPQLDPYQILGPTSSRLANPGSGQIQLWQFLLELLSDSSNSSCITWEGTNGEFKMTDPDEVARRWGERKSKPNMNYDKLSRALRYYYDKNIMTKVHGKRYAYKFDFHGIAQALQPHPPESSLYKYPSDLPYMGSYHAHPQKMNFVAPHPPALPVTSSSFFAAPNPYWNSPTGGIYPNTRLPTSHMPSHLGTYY
Conditions: protein: recombinant; tags: N-terminal GST; dsDNA, one strand shown. The method in brief:
as §1

Another experiment addresses ELF1 (Homo sapiens, UniProt P32519 1-619). Conditions: protein: recombinant; tags: N-terminal GST; dsDNA, one strand shown. The method in brief: as §1
The target of another experiment is T5, EHF (Homo sapiens, UniProt Q9NZC4 1-300).
T5 sequence: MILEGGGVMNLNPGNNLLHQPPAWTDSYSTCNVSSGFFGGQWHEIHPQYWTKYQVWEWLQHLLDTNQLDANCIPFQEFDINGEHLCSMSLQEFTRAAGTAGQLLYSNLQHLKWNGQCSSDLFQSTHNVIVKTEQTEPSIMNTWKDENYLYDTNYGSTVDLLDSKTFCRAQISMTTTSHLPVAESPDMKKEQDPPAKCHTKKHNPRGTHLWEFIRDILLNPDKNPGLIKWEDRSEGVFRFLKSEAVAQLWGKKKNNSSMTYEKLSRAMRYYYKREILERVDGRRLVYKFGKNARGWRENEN
The conditions noted are these: protein: recombinant; tags: N-terminal GST; dsDNA, one strand shown. The gist of the method: as §1

The next experiment has as its target SPI1 (Homo sapiens, UniProt P17947 1-270). Conditions: protein: recombinant; tags: N-terminal GST; dsDNA, one strand shown. The gist of the method: as §1
The target of a further experiment is SPIB (Homo sapiens, UniProt Q01892 1-262). The conditions noted are these: protein: recombinant; tags: N-terminal GST; dsDNA, one strand shown. The method in brief:
as §1

For another experiment, the target named is T6, ELK3 (Homo sapiens, UniProt P41970 1-407).
T6 sequence: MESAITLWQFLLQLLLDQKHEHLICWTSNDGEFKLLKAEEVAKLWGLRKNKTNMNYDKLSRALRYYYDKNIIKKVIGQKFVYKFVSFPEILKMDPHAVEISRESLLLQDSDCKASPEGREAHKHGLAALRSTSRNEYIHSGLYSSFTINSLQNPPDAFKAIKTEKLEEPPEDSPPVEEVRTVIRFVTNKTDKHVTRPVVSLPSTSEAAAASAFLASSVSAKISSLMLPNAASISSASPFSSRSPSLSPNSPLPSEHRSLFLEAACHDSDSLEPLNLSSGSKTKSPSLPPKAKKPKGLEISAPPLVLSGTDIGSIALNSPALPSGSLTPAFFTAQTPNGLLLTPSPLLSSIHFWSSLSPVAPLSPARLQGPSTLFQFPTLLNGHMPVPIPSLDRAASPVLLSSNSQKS
The conditions noted are these: protein: recombinant; tags: N-terminal GST; dsDNA, one strand shown. The method in brief:
as §1

For a further experiment, the target named is T7, FEV (Homo sapiens, UniProt Q99581 1-238).
T7 sequence: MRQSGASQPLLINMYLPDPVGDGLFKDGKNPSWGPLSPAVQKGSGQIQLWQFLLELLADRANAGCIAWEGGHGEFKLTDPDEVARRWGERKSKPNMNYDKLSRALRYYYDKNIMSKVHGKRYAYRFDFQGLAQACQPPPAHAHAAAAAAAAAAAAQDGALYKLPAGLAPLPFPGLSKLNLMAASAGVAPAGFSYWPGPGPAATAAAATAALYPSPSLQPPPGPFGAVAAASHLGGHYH
Conditions: protein: recombinant; tags: N-terminal GST; dsDNA, one strand shown. The gist of the method:
as §1

In a further experiment the target is ETV5 (Homo sapiens, UniProt P41161 1-510). Conditions: protein: recombinant; tags: N-terminal GST; dsDNA, one strand shown. The method in brief:
as §1

The target in the next experiment is HSF1 (Homo sapiens, UniProt Q00613 1-529). Conditions: protein: recombinant; tags: N-terminal GST; chain copies: 3; dsDNA, one strand shown. The method in brief: as §1
HSF1, sequence (Q00613 whole entry): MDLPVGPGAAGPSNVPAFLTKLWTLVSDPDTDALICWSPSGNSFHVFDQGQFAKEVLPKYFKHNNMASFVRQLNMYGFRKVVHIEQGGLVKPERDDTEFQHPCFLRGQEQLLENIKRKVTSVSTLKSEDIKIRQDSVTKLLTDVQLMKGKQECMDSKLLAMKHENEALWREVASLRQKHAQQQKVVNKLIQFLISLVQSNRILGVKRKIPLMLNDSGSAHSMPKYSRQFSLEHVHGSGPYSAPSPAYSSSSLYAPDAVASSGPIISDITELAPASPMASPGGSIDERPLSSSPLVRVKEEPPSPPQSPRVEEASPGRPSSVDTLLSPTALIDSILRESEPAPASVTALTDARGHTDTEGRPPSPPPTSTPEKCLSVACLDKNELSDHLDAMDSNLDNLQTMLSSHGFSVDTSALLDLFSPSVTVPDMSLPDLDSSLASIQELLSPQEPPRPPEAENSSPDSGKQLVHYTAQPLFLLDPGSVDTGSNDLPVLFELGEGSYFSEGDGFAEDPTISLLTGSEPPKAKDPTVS
In the next experiment the target is T8, SPIC (Homo sapiens, UniProt Q8N5J4 1-248).
T8 sequence: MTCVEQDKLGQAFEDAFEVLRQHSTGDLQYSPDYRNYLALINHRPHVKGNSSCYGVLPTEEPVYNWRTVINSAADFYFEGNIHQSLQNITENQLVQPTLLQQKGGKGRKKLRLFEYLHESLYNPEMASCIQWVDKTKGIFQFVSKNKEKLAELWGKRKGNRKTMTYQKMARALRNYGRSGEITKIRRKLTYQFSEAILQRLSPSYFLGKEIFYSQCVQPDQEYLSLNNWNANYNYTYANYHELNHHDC
The conditions noted are these: protein: recombinant; tags: N-terminal GST; dsDNA, one strand shown. The method in brief:
as §1

The next experiment concerns the target ELF4 (Homo sapiens, UniProt Q99607 1-663). Conditions: protein: recombinant; tags: N-terminal GST; dsDNA, one strand shown. The method in brief: as §1
For a further experiment, the target named is T9, ELK4 (Homo sapiens, UniProt P28324-2 1-405).
T9 sequence: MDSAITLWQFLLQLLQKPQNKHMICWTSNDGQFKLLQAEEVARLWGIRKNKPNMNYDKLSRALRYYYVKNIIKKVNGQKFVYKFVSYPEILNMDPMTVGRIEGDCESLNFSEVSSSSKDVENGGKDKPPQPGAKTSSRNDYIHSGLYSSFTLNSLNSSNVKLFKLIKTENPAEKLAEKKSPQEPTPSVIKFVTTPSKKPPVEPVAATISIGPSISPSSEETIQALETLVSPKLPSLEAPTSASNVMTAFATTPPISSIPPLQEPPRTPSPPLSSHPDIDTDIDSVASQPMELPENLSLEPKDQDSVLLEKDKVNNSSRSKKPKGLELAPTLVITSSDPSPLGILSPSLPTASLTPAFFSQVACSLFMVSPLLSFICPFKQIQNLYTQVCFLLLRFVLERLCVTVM
Conditions: protein: recombinant; tags: N-terminal GST; dsDNA, one strand shown. The gist of the method: as §1

A further experiment addresses T10, ETV2 (Homo sapiens, UniProt O00321 1-342).
T10 sequence: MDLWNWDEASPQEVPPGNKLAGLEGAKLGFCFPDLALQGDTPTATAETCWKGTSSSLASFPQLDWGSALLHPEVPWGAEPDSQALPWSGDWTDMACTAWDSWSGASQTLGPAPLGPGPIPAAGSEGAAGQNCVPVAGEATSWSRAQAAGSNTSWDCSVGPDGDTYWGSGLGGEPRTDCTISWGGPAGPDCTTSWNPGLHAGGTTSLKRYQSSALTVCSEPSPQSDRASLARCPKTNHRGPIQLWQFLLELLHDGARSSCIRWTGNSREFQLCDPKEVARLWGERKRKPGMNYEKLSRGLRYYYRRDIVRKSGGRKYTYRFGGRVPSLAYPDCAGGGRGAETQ
Conditions: protein: recombinant; tags: N-terminal GST; dsDNA, one strand shown. The gist of the method: as §1

In another experiment the target is T11, ELF3 (Homo sapiens, UniProt P78545 1-371).
T11 sequence: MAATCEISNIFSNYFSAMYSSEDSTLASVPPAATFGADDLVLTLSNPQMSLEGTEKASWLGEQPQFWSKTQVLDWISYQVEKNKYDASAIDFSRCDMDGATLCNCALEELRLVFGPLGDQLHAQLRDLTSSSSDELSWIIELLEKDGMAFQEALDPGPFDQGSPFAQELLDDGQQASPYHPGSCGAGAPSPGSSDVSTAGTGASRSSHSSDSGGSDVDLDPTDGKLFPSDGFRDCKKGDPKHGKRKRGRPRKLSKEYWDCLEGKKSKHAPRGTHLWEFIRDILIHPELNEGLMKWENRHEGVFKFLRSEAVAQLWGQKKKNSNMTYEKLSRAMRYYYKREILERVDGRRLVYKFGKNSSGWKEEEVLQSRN
The conditions noted are these: protein: recombinant; tags: N-terminal GST; dsDNA, one strand shown. The method in brief:
as §1

A further experiment deals with CRX (Homo sapiens, UniProt O43186 1-299). Conditions: protein: recombinant; tags: N-terminal GST; dsDNA, one strand shown. The method in brief: as §1
CRX, sequence (O43186 whole entry): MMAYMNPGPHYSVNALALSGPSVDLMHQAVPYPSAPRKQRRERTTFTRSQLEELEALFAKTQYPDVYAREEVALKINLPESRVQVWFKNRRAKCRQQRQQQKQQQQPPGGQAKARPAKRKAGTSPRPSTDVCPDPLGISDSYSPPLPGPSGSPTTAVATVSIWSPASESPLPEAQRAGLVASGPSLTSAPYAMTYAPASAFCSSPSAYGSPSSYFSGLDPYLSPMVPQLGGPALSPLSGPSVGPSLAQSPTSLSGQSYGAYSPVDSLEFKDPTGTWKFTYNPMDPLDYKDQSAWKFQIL
Another experiment concerns the target ETV1 (Homo sapiens, UniProt P50549 1-477). Conditions: protein: recombinant; tags: N-terminal GST; dsDNA, one strand shown. The method in brief: as §1

SPIB, sequence (Q01892 whole entry): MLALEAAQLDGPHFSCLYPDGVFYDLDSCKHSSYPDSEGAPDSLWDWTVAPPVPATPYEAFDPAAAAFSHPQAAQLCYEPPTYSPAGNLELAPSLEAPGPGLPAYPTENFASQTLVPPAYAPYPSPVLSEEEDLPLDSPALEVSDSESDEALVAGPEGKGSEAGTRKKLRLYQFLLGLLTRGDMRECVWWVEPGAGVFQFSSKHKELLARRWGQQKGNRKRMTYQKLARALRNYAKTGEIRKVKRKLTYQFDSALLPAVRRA
ELF4, sequence (Q99607 whole entry): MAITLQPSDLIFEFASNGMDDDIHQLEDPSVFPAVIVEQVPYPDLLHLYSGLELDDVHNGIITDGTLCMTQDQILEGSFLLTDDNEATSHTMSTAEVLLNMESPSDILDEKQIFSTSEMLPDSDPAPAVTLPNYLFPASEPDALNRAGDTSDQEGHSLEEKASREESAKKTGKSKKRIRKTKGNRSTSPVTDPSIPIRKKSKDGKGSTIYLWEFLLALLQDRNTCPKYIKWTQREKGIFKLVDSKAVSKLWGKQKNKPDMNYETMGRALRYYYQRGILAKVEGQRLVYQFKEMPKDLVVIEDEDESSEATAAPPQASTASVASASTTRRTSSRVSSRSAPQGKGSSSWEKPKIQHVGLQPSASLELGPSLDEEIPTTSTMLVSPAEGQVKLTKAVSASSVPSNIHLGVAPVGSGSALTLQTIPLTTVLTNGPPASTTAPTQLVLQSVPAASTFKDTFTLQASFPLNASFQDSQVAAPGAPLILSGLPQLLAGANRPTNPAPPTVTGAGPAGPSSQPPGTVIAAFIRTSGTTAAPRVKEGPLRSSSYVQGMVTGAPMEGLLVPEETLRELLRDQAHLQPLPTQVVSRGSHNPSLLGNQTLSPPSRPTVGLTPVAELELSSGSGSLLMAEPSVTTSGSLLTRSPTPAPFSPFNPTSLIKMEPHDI
ETV5, sequence (P41161 whole entry): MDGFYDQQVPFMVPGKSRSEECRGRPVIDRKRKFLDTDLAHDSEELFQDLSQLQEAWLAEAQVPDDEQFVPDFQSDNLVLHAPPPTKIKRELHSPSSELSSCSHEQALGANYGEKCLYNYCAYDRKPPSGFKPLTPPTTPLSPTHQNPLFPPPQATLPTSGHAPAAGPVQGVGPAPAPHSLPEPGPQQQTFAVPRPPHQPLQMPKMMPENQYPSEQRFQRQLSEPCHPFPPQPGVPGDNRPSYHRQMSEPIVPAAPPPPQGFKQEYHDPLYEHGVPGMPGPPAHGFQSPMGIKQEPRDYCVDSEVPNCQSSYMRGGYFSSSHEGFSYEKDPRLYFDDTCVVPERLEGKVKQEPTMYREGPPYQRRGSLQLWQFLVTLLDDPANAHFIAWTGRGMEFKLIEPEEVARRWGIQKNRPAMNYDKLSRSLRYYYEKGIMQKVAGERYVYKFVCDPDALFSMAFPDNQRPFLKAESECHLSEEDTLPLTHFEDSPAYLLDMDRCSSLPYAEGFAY
ELF1, sequence (P32519 whole entry): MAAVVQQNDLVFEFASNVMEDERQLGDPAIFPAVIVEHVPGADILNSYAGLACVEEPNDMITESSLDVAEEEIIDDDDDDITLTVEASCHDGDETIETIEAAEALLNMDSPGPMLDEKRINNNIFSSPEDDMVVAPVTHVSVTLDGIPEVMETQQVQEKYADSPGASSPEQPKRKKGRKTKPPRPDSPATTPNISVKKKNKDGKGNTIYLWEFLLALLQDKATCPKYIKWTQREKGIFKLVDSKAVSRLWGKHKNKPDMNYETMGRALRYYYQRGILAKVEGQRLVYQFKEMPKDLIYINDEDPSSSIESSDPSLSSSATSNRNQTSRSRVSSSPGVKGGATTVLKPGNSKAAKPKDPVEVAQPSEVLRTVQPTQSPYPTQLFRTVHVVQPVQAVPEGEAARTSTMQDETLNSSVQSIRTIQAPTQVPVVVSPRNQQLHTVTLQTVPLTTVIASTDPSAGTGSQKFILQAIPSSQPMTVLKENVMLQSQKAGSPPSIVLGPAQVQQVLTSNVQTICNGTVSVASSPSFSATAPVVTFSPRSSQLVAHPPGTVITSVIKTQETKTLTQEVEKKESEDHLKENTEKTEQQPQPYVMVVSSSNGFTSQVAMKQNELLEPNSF
ETV1, sequence (P50549 whole entry): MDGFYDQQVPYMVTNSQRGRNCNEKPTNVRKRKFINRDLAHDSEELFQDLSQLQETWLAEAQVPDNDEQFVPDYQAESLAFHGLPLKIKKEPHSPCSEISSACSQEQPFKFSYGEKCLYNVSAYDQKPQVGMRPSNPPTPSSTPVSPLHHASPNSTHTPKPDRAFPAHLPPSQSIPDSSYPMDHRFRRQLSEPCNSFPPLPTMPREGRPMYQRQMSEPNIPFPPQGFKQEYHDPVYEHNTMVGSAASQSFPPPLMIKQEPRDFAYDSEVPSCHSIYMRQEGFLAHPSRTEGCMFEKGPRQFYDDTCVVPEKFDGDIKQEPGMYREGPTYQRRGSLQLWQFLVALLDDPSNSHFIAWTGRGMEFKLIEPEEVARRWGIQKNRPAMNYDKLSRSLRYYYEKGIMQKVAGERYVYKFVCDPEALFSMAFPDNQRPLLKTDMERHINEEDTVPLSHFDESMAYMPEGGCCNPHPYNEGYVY

Turning to ATTACT, the binding signal with FLI1 was 1.3 fold enrichment (6-mer frequency, TF over GST control); in the experiment with ELK1 it was 1.12 fold enrichment (6-mer frequency, TF over GST control); in the experiment with GABPA, 1.29 fold enrichment (6-mer frequency, TF over GST control); in the experiment with ERG, 1.22 fold enrichment (6-mer frequency, TF over GST control); with ELF1, 1.28 fold enrichment (6-mer frequency, TF over GST control); with EHF, 1.27 fold enrichment (6-mer frequency, TF over GST control). Further, the binding signal with SPI1 was 1.28 fold enrichment (6-mer frequency, TF over GST control); in the experiment with SPIB it was 1.33 fold enrichment (6-mer frequency, TF over GST control); with ELK3 it was 1.24 fold enrichment (6-mer frequency, TF over GST control); in the experiment with FEV, 1.27 fold enrichment (6-mer frequency, TF over GST control); with ETV5, 1.23 fold enrichment (6-mer frequency, TF over GST control); with HSF1 it was 1.66 fold enrichment (6-mer frequency, TF over GST control). In addition, the binding signal with SPIC is 1.38 fold enrichment (6-mer frequency, TF over GST control); in the experiment with ELF4 it was 1.19 fold enrichment (6-mer frequency, TF over GST control); in the experiment with ELK4, 1.39 fold enrichment (6-mer frequency, TF over GST control); in the experiment with ETV2, 1.48 fold enrichment (6-mer frequency, TF over GST control); in the experiment with ELF3, 1.39 fold enrichment (6-mer frequency, TF over GST control); with CRX, 2.22 fold enrichment (6-mer frequency, TF over GST control). Also, in the experiment with ETV1, the binding signal was 1.35 fold enrichment (6-mer frequency, TF over GST control).
